Source: PubChem BioAssay (National Center for Advancing Translational Sciences (NCATS))
TDP1 inh = blocks human tyrosyl-DNA phosphodiesterase 1 | Potency, µM (titrated, usually from 130 µM), without a hit: top-dose activity change, negative = inhibition, most hits filed as inhibitors | Q9NUW8 | recombinant TDP1, AlphaScreen DNA substrate cleavage | actives 0.28% (n = 350,000); further: nearly all actives have a fitted effect of over 40% in size
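Compounds were preincubated with Tdp1 (1 nM final) for 15 min at room temperature before substrate (15 nM final) started a 5 min reaction; beads (10 ug/ml final) were then added for 10 min before AlphaScreen detection.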
RECQ1 inh-1 = blocks DNA unwinding by human RECQ1. RECQ1 DNA unwinding, red fluorescence kinetic read. P46063. actives 0.54% (n = 240,000). Potency, µM (highest dose often 57.3 µM), for inactives: at the top dose activity, negative = inhibition, actives largely listed as inhibitors. AID 2549;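 further: plate controls were vehicle for no effect and no enzyme for full effect; nearly all actives have a fitted effect of over 30% in size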
Target sequence (P46063 whole entry, looked up): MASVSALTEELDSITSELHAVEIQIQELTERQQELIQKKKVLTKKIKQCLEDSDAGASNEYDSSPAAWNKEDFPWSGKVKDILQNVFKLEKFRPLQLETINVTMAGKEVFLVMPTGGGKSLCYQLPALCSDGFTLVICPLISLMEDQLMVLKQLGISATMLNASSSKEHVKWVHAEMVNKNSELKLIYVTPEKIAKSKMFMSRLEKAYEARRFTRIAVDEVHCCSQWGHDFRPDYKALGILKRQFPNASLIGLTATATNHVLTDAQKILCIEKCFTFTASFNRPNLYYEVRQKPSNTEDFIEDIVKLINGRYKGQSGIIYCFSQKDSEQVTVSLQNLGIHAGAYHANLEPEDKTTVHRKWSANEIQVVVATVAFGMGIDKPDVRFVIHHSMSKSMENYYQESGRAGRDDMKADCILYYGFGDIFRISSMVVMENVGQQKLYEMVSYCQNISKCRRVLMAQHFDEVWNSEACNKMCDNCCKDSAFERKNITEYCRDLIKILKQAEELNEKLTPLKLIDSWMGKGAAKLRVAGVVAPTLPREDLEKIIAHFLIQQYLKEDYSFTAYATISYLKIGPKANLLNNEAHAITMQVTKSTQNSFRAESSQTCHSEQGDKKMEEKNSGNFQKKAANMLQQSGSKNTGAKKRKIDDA
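RECQ1T1 50 nM; forked duplex (20 bp + 30-nt ss tails) 200 nM, ATP 2 mM final; pH 8.0, 2 mM MgCl2, 2.5 ug/ml poly(dI-dC); 15 min compound preincubation; discontinuous kinetic read over 2 h at RT.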
APEX1 inh = blocks human APE1 abasic DNA cleavage. P27695. recombinant APE1, TAMRA/BHQ-2 abasic DNA cleavage fluorescence. Potency, µM (highest dose often 65.8 µM), for the others: at the top dose activity change, negative = inhibition, most hits filed as inhibitors. actives 0.35% (n = 350,000). AID 2517;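 further: plate controls were vehicle for no effect and reference inhibitor for full effect; nearly all actives have a fitted effect of over 55% in size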
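Readout is kinetic fluorescence (ex 525, em 598 nm) from cleavage of 50 nM TAMRA/BHQ-2 THF abasic duplex by 0.75 nM APE1, compound added 15 min beforehand at RT.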
BLM helicase inh = Bloom syndrome helicase (human) inhibition; AID 2528; Potency, µM (series often up to 56.1 µM), inactives show top-dose activity change, negative = inhibition, most hits filed as inhibitors; actives 0.2% (n = 350,000); recombinant BLM DNA unwinding, fluorescence dequenching;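 further: plate controls were vehicle for no effect and no enzyme for full effect; nearly all actives have a fitted effect of over 35% in size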
GLS inhibitor = blocks human kidney-isoform glutaminase activity | GLS enzymatic activity, qHTS titration | actives 0.21% (n = 410,000) | O94925 | Potency, µM (series often up to 45.5 µM), inactives show at the highest dose activity change, negative = inhibition, usual class: inhibitors | AID 624170
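hKGA; 45 mM KH2PO4 pH 8.2 + 0.02% Tween-20; cpd via pin tool; 1 mM Gln soln; GluOx/HRP/Amplex Red; RT 30 min; fluor. t0 & final.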
Tb PGK inh = blocks T. brucei phosphoglycerate kinase; P07378; PGK/GAPDH coupled, Kinase-Glo luminescence, 60 min; Potency, µM (series often up to 57.5 µM), for inactives: at the top dose activity change, negative = inhibition, hits mostly inhibitors; actives 0.043% (n = 380,000); further: nearly all actives have a fitted effect of over 60% in size
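Luminescent ATP detection (Kinase-Glo Plus) follows a 60-minute room-temperature incubation, with wells lacking PGK as controls. Buffer: 100 mM TEA (pH 7.6), 5 mM MgCl2, 0.01% Tween-20. Coupling enzyme GAPDH (100 nM final) supplies unstable 1,3-BPG in-well.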
RECQ1 conf = confirmation of human RECQ1 helicase inhibitors; shares compounds with RECQ1 inh-1; RECQ1 helicase DNA unwinding, fluorescence; Potency, µM (titrated, usually from 229 µM), without a hit: at the highest dose activity change, negative = inhibition, actives largely listed as inhibitors; actives 28% (n = 610); AID 2708; further: nearly all actives have a fitted effect of over 45% in size
RECQ1 ADP FP = ADP displacement flagged in RECQ1 inhibitor counter-screen. shares compounds with RECQ1 inh-1. ADP fluorescence polarization displacement counterscreen. Potency, µM (highest dose often 228 µM), for the others: at the top dose activity change, negative = inhibition, most hits filed as inhibitors. actives 27% (n = 530); further: nearly all actives have a fitted effect of over 45% in size
RECQ1 inh-2 = confirmation of human RECQ1 helicase inhibitors; Potency, µM (series often up to 119 µM), for inactives: top-dose activity, negative = inhibition, hits mostly inhibitors; AID 504841; recombinant RECQ1 DNA unwinding, red fluorescence; actives 15% (n = 1,100); shares compounds with RECQ1 inh-1; further: nearly all actives have a fitted effect of over 50% in size
Active calls of the source: *; i = inactive; u = inconclusive; x = no result shown; [ ] = another dose, or the depositor's remark. Rows were chosen to be rich in hits. Some 0.85% of all compounds tested hit in one or more screens of this group. The call rests on the fitted dose curve; in most records, active means well fitted curve in the direction sought with a large enough effect; inconclusive means small, poorly fitted or top-dose-only effect, or another doubt; inactive means no such curve, though single readings can be large; an effect the other way counts as inactive or inconclusive. Unless noted, on the % scale 0 is the no-effect control and ±100 the full control effect; potency means the concentration at half of the fitted maximal effect.

SMILES	TDP1 inh	RECQ1 inh-1	APEX1 inh	BLM helicase inh	GLS inhibitor	Tb PGK inh	RECQ1 conf	RECQ1 ADP FP	others
CC(C)CCNC(=O)c1c(N)n(CC2CCCO2)c2nc3ccccc3nc12 (centres undefined)	-2%	u	u	u	-5%	-7%	x	x	RECQ1 inh-2=-20%
O=C(CN1C(=O)S/C(=C\C=C\c2ccccc2)C1=O)Nc1ccccc1C(=O)O	5%	-13%	1%	-8%	6%	-5%	112µM*	-15%
O=[N+]([O-])c1ccc(NCc2ccccc2)c2nonc12	-3%	11µM*	-3%	-8%	-3%	i	20µM*	2.2µM*	RECQ1 inh-2=45µM*
CCN(CC)C(=O)c1ccc2c(c1)C1C(Cl)C(Sc3ccccc3[N+](=O)[O-])CC1C(C(=O)O)N2 (centres undefined)	3%	-22%	-11%	-25%	u	-24%	u	126µM*
CC(=O)[C@@]1(O)CC[C@@H]2[C@@H]3CCC4=CC(=O)CC[C@]4(C)[C@]3(F)[C@@H](O)C[C@@]21C	x	x	x	x	1%	x	x	x
CCc1ccc(N2C(=O)NC(=O)/C(=C\C=C\c3ccco3)C2=O)cc1	-1%	8.9µM*	u	-1%	-19%	-14%	u	50µM*
CCCCCCCCCCCCCCOS(=O)(=O)O	8%	u	-4%	u	x	x	x	x
CCN1C[C@]2(COC)[C@H](O)C[C@H](OC)[C@@]34[C@@H]5C[C@@]6(O)[C@H](OC(=O)c7ccccc7)[C@@H]5[C@@](OC(C)=O)([C@@H]([C@H](OC)[C@H]23)[C@@H]14)[C@@H](O)[C@@H]6OC	x	x	3%	x	x	x	x	x
CC[C@]1(O)CC(O[C@@H]2CC(N(C)C)C(O)C(C)O2)c2c(cc3c(c2O)C(=O)c2c(O)cccc2C3=O)C1C(=O)OC (some centres undefined)	9%	10µM*	14µM*	28%	x	x	112µM*	4.5µM*
